Data reported in PubChem BioAssay AID686940 (The Scripps Research Institute Molecular Screening Center, 2013).
Screen size: about 370,000 compounds; about 2,600 (0.7%) were called active. The sample holds actives, similar compounds and a random draw of the others, so the mix is not that of the screen. Values without a mark were called inactive.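 Rule for the calls: active = inhibition above a per-plate cutoff, mean inhibition of test wells between control levels plus 3 SD (cut at about 38% in these data); inactive = the rest.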

target: COUP transcription factor 2 (Homo sapiens) (UniProt P24468); experiment: COUP-TFII reporter suppression in human cells – cell-based, luciferase reporter, HEK293T, luminescence, primary screen (AID 686940); conditions: HEK293T NGFI-A luciferase reporter, at 8.6 µM, hits give high values;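 note: cells cotransfected with COUP-TFII expression vector driving the NGFI-A reporter; 0% = median of COUP-TF2 test wells and 100% = reporter-only cells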
Sequence (P24468 whole entry, looked up): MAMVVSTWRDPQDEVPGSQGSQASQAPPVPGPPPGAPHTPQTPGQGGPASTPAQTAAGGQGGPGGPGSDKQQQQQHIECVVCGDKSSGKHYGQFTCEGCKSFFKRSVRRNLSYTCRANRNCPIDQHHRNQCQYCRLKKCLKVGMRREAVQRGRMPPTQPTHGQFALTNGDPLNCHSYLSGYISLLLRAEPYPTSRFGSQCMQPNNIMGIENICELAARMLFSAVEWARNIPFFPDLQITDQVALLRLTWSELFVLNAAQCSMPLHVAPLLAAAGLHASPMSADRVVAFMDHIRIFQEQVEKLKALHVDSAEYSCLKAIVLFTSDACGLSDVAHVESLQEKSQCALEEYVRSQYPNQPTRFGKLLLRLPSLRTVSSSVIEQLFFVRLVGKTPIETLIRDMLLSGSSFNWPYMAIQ

Structure (SMILES)	inhibition
CN(Cc1cccnc1)C(=O)c1cc(COc2ccc3ncccc3c2)on1	64.7% (active)
COC(=O)C1CN(CCc2ccccc2)CCS(=O)(=O)N1Cc1cccc(Cl)c1 (configuration not stated)	-5.31%
CC(C)Nc1nc(NCCOc2ccccc2Cl)c2sccc2n1	19.2%
Cc1ccc(NC(=O)c2cc(C)nn2-c2ccccc2)c(C)c1	-0.68%
CCCCOCCCNC(=O)C[C@H]1C[C@@]2(C(=O)OC)C(=C[C@H](COCc3ccccc3)O[C@@H]2C)N(Cc2cccc3ccccc23)C1=O	14.6%
Cc1ccc(OCC(=O)Nc2ccc(N3CCN(C(=O)c4ccco4)CC3)cc2)c(C)c1	44.3% (active)
O=S(=O)(c1ccccc1)N1CCC(c2nc3ccccc3o2)CC1	-11.5%
Cc1ccc(-c2nnc(SCC(=O)Nc3ccc(Oc4ccccc4)cc3)n2Cc2ccco2)cc1	13.6%
O=C(CNS(=O)(=O)c1ccccc1F)N1CCN(c2ccccn2)CC1	8.7%
CC(C)OC(=O)c1sc2nc3c(cc2c1N)C(=O)CCC3	-22.1%
Cc1ccc(-n2c(COc3ccccc3)nnc2SCC(=O)Nc2ccc3c(c2)OCCO3)cc1	9.88%
CCOC(=O)c1cc(C(=O)Nc2ccc(S(=O)(=O)Nc3ccc(OC)cc3)cc2)nn1C	8.95%
CCCC[C@H](C(=O)N(CC)c1ccccc1)[C@@H](O)c1ccc2ccccc2c1	-0.42%
COc1ccc(S(=O)(=O)N2CCCC(C(=O)N3CCN(C)CC3)C2)cc1C (configuration not stated)	-0.76%
c1coc(CCNc2ncnc3ccc(-c4ccc5c(c4)OCO5)cc23)c1	-3.64%
CCOC(=O)C1=C(C)NC2=C(C(=O)CC(C)(C)C2)C1c1ccc2c(c1)OCO2 (configuration not stated)	13.2%
O=[N+]([O-])c1ccc(N2CCN(c3ccc(F)cc3)CC2)cn1	-9.2%
COc1ccc(Cn2c(=O)sc3ccccc32)cc1OC	48.4% (active)
Cc1ccc(C)c(N2CCN(C(=O)Cn3ncn4cccc4c3=O)CC2)c1	10.1%
O=C(c1ccncc1)N1CC[C@H]2[C@H](CCCN2Cc2ccc(F)cc2)C1	-20.6%
CC(=O)Nc1nc2ncccn2c1-c1ccc(C(F)(F)F)cc1	4.78%
O=C(NCCSCc1ccccc1)c1ccc(Cl)c(S(=O)(=O)N2CCOCC2)c1	11%
O=C(Nc1cccc(S(=O)(=O)Nc2ccc(Cl)cc2)c1)c1ccc2c(c1)OCCO2	50.8% (active)
C#CCNC(=O)C[C@H]1C[C@@]2(C(=O)OC)C(=C[C@H](C(C)C)O[C@@H]2C2CC2)N(Cc2ccco2)C1=O	-5.51%
CC(=O)O[C@@]1(C(C)=O)CCC2[C@H]3C=C(C)C4=CC(=O)CC[C@@]4(C)C3CC[C@]21C (some centres not stated)	3.66%

Structure (SMILES)	inhibition
CC(C)N1CCCCC(NC(=O)C(C)(C)C)C1=O (configuration not stated)	0.07%
CN(c1cccc(NC(=O)c2ccc(CN3CCc4ccccc4C3)cc2)c1)S(C)(=O)=O	61.4% (active)
COC(=O)C[C@@H]1CC[C@H]2[C@@H](COc3ccc(NS(=O)(=O)CC(F)(F)F)cc3C(=O)N2C)O1	-17.9%
CCC(C)[C@@H](C(=O)OC)N(CCc1cn(Cc2ccccc2)nn1)S(=O)(=O)c1ccccc1Br (some centres not stated)	-9.93%
O=S1(=O)c2c(cccc2N2CC[C@H](O)C2)O[C@@H]2CCN1C2	10.5%
COc1ccc2c(c1)c(=Cc1ccc(N(C)C)cc1)c1cc(-c3ccccc3)[n+](C)n12	76.4% (active)
O=C(Nc1cc(F)cc(F)c1)OC1CCC12CCC(c1ccccc1)CC2 (configuration not stated)	19%
COc1ccc(C2(CNC(=O)Cc3ccc(OC)c(OC)c3)CCCC2)cc1	-3.38%
Cc1ccc(NC(=O)CN(C)Cc2ccc(F)cc2)c([N+](=O)[O-])c1	-11.4%
CC(CCN1CCC(C(O)(c2ccccc2)c2ccccc2)CC1)Oc1ccc([N+](=O)[O-])cc1Cl (configuration not stated)	10.1%
CCCOc1ccc(F)cc1-c1cc(C(=O)Nc2ccc(F)cc2)[nH]n1	-7.05%
Cc1ccc(F)cc1NC(=O)Cc1nn(C)c(=O)c2ccccc12	54.3% (active)
O=C(Nc1ccc(CN2CCOCC2)cc1)c1cc(Cl)ccc1Cl	5.94%
Cc1ccc(NC(=S)NNC(=O)CSc2nnc(SCc3ccccc3Cl)s2)cc1	9.26%
Cc1ccc(NC(=O)C(c2ccccc2)N2CCN(C(=O)c3ccco3)CC2)cc1 (configuration not stated)	3.53%
O=C(CSc1nnc(-c2cccc(Cl)c2)n1Cc1ccco1)Nc1ccc(OCc2ccccc2)cc1	-14.7%
COC(=O)C[C@@H]1CC[C@@H]2[C@@H](COc3ccc(NC(=O)Nc4ccc(F)c(F)c4)cc3C(=O)N2C)O1	4.71%
O=C(CSc1nnc(-c2ccccn2)n1-c1ccccc1)Nc1ccc2cn[nH]c2c1	13.3%
CCc1cc2c(NC(Cc3ccccc3)C(=O)O)ncnc2s1 (configuration not stated)	-1.84%
Cc1nn(C(C)C(=O)N2CCOCC2)c(=O)c2nn(-c3ccccc3)c(C)c12 (configuration not stated)	6.72%
CCCOc1ccc(Cc2c(O)nc(SC)[nH]c2=O)cc1C	17.2%
CN(Cc1cccs1)C(=O)CN1C(=O)c2ccccc2S1(=O)=O	-15.9%
O=C(CSc1nc2ccccc2s1)NN=Cc1ccc(O)cc1O	-18.2%
COc1ccccc1C(=O)NC1CCCCN(C(C)C)C1=O (configuration not stated)	2.43%
N[C@@H](Cc1ccccc1)C(=O)N1CCC[C@@H]1C(=O)N1CCC2CCN(S(=O)(=O)c3ccccc3)CC21 (some centres not stated)	2.4%

Structure (SMILES)	inhibition
Cc1ccc(NC(=O)COc2coc(CN3CCc4ccccc4C3)cc2=O)cc1Cl	8.3%
CCCCn1c(SCC(=O)N2CCCC2=O)nc2cc(S(N)(=O)=O)ccc21	-5.45%
COc1cc(CC(=O)Nc2nc(-c3ccc(F)c(F)c3)cs2)cc(OC)c1OC	64.1% (active)
O=C(CSc1nc2c(c(=O)[nH]1)CCCC2)N1CCCCC1	-26.3%
Cc1c[nH]c2cccc(-c3ccc(Cl)cc3)c12	1.03%
CCCc1ccc(-c2csc(NC(=O)Cc3cccs3)n2)cc1	42.5% (active)
CC(C)CNS(=O)(=O)CC1NCCc2ccccc21 (configuration not stated)	10.8%
O=C(Nc1cccc(Cl)c1)OC1CC2CC1[C@H]1CCCCN1[C@H]2Cc1ccccc1 (some centres not stated)	14.6%
CC(=O)Nc1ccc(NC(=O)C2CCCN(S(=O)(=O)c3ccc(Cl)cc3)C2)cc1 (configuration not stated)	-3.16%
CCC(c1ccc(NC(=O)OC(C)(C)C)cc1)c1cc(OC)cc(OC)c1 (configuration not stated)	20%
C=CCC1(CC=C)CCCN1C(=O)c1cc(COc2ccc(-n3cncn3)cc2)on1	53% (active)
CCOC(=O)N1CCN(C(=O)C2CCCN(c3ncnc4c3sc3cccc(F)c34)C2)CC1 (configuration not stated)	-4.38%
CCc1cc2c(NC3CCCC3)ncnc2s1	39.9% (active)
CCOC(=O)[C@]12CCCC3=C1N(CCC3)C(=O)[C@@H](CC(=O)NCc1cccs1)C2	-7.47%
OC[C@@H]1CN(Cc2ccncc2)C[C@H](n2cnc3c(N4CCN(c5ccccc5)CC4)ncnc32)O1	65.7% (active)
CCCCCc1c(-c2cccc(Br)c2)ncn1CCc1ccccc1OC	6.5%
CCn1c2ccccc2c2cc(NC(=O)CSc3nnc(-c4ccccc4)n3-c3ccc(C)cc3)ccc21	22.1%
Cc1ccc2nc(-c3ccc(Br)cc3)cn2c1	46.6% (active)
COc1ccc(CC(N)c2csc(NC(=O)Nc3ccc(C(C)C)cc3)n2)cc1 (configuration not stated)	15.8%
FC(F)(F)c1cccc(Cn2ccc3ccc(-c4ccc5ccn(Cc6ccccc6)c5c4)cc32)c1	6.43%
Cc1ccc(-c2nc(CSCC(=O)NC3CCN(Cc4ccccc4)CC3)c(C)o2)cc1	44.1% (active)
CC1CCN(c2ccc(C(=O)O)cc2NS(=O)(=O)c2ccc(Br)s2)CC1	-3.26%
O=C(c1cccc(C(F)(F)F)c1)N1CC[C@H]2[C@H](CCCN2Cc2cc(F)cc(F)c2)C1	2.53%
CC(=O)c1ccccc1OCc1ccc(C(=O)c2ccccc2)cc1	23.1%
O=C1Nc2ccccc2OC1CC(=O)N1CCCCCCC1 (configuration not stated)	18.8%

Structure (SMILES)	inhibition
N=C(N)SCc1cccc2ccccc12	38.5% (active)
COc1ccc(S[C@]2(C(=O)N(C)C)CC(=O)N(c3ccc(OC)cc3)[C@@H]2c2ccc(OC)cc2)cc1	-1.97%
N#CCC[C@H]1CC[C@]2(CCCN(Cc3ccc(Cl)cc3)C2)O1	1.96%
COC(=O)C1CN(CCc2ccccc2)CCS(=O)(=O)N1Cc1ccc(F)cc1 (configuration not stated)	3.48%
C=CCN1C(C(=O)OC)CN(Cc2cn(Cc3ccccc3)nn2)CCS1(=O)=O (configuration not stated)	-8.52%
COc1ccc2c(c1)CN1CN(CCc3ccccc3)S(=O)(=O)CC21 (configuration not stated)	16%
N#C[C@]1(S(=O)(=O)c2ccccc2)C[C@@H]2ON=C(c3cccc(Br)c3)[C@@H]2C1	52.9% (active)
Cc1ccc(NC(=O)CN(C)CC(=O)Nc2cccc(F)c2)cc1[N+](=O)[O-]	58.8% (active)
CCOC(=O)[C@]12CCCC3=C1N(CCC3)C(=O)[C@@H](CC(=O)N1CCSCC1)C2	-5.73%
Cc1ccc(OCCCC(=O)N2CCOCC2)c(C)c1	-6.33%
Cc1ccc(N2CC(C(=O)Nc3ccc(S(=O)(=O)N4CCCC4)cc3)CC2=O)cc1C (configuration not stated)	-1.2%
COc1ccc(-n2c(COc3ccc(C)cc3)nnc2SCC(=O)Nc2ccc(Oc3ccccc3)cc2)cc1	9.67%
COC(=O)[C@]12C[C@H](CC(=O)N3CCOCC3)C(=O)N(Cc3ccc(Cl)cc3Cl)C1=C[C@H](C(C)C)O[C@@H]2C1CC1	1.35%
O=C(NCC1CCCO1)c1ccc(S(=O)(=O)Nc2ccc(F)cc2)cc1 (configuration not stated)	-7.6%
C[C@@H]1CN([C@@H](C)CO)C(=O)c2cccc(NC(=O)Nc3cccc4ccccc34)c2O[C@H]1CN(C)S(=O)(=O)c1ccccc1F	11.9%
CC(=O)Nc1ccc(-c2csc(NC(=O)Nc3ccccc3)n2)cc1	60.9% (active)
N#CC(C#N)=CN=c1ccn(Cc2ccc(Cl)cc2Cl)cc1	41.5% (active)
O=C(O)c1ccc(NC(=O)c2ccc(COc3ccc(Cl)cc3)o2)cc1	-7.9%
CN(C(=O)c1cccc(NC(=O)Cc2cccc([N+](=O)[O-])c2)c1)C1CCCCC1	38.2% (active)
COc1cc(C(O)c2nc3ccccc3n2C)cc(OC)c1OC (configuration not stated)	10.1%
CCc1ccc(-c2nn(-c3ccccc3)cc2CSC(=N)N)cc1	-5%
O=C(Nc1ccc(Cl)c(Cl)c1)N1CC=C(c2ccccc2)CC1	-16.9%
